Screens as filed in PubChem BioAssay.
SARS PLpro yeast – SARS-CoV PLP inhibition in yeast. S. cerevisiae expressing SARS-CoV PLpro, growth rescue. Potency, µM (titrated, usually from 32.9 µM), for the others: at the highest dose activity, positive = growth rescue, hits mostly activators. 330,000 compounds, 0.19% hits. AID 485353; also: potency is read from the fitted curve at half-maximal effect; 0% is about no effect; nearly all actives have a fitted effect of over 55% in size
NS1 function inh – influenza NS1 inhibition. Potency, µM (titrated, usually from 46.1 µM), for the others: top-dose activity, positive = more growth. AID 2326. 270,000 compounds, 0.4% hits; also: potency is read from the fitted curve at half-maximal effect; actives are rising curves; nearly all actives have a fitted effect of over 50% in size
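Recovery from NS1-induced slow growth read by OD600 in budding yeast switched to galactose assay medium (pH 6.0, -URA) at 1:100 dilution. Compound 23 nl per well; the matching strain lacking NS1 serves as control.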
Shiga toxin inh – inhibitors of Shiga toxin in Vero cells; Vero cells, Shiga toxin protein synthesis inhibition reporter; inhibition, % at 38.7 µM; 290,000 compounds, 9.2% hits; in the data active = inhibition mostly above about 28%, no sharp cut-off; inactive = mostly below about 43%; also: 0% is about no effect
CHX counter – affects cycloheximide protein synthesis inhibition readout, counter-screen; cell reporter, cycloheximide protein synthesis inhibition counterscreen; max response, %; 300,000 compounds, 12% hits; AID 2314; in the data active = max response mostly above about 13%, no sharp cut-off; inactive = mostly below about 14%; also: read at 38.3 µM for the half of the compounds with a filed dose; 0% is about no effect
An asterisk follows results filed as active; ? = inconclusive; nt = no result shown. Compounds with a hit are over-represented: about 12% of the library has one in this group of screens. Unless noted, calls follow the shape of the full dose curve.

SMILES	SARS PLpro yeast	NS1 function inh	Shiga toxin inh	CHX counter
Cc1cc(=O)oc2cc(OCC(=O)Nc3nccs3)ccc12	-0.6%	-1.7%	74.1*	34.8*
Cc1ccccc1NC(=O)c1cnc(Nc2nc3ccccc3s2)nc1C	5.6%	5.4%	-5.6	1.4
CC(O)(CS(=O)(=O)c1cccc(C(F)(F)F)c1)C(=O)Nc1ccc(C(F)(F)F)cc1 (stereo not given)	1.7%	7.1%	-2.0	0.3
Cc1ccc(C2(c3ccc(C)cc3)NC(=O)N(CC(N)=O)C2=O)cc1	3.8%	1.4%	22.3	2.6
C=CCOc1ccc(CNCc2cccnc2)cc1	0.5%	10.1%	14.8	8.5*
CCN(CC)C(=O)CSc1nnc2sc3ccccc3n12	1.2%	-1.5%	-8.2	2.9
CCc1noc(C)c1C(=O)OCC(=O)NCc1ccc(Cl)cc1	-6.1%	nt	nt	nt
O=C1C(Cl)=C(Nc2cccc(O)c2)C(=O)N1Cc1ccccc1	-1.6%	nt	-4.8	0.9
O=C1NC(=O)N(Cc2ccccc2)C(=O)/C1=C\C=C\c1ccco1	-0.9%	nt	37.1	29.7*
O=C1c2ccccc2-c2ccc(C(=O)N3CCCCC3)cc21	-0.5%	-10.0%	153.4	31.0*
COc1ccc(CC(=O)N2CCN(c3ccccn3)CC2)cc1	-2.9%	1.9%	21.7	10.4
COC(=O)c1cc(-c2ccccc2)sc1N	-17.2%	-11.4%	58.4*	26.2*
CCOC(=O)N1CCN(S(=O)(=O)c2cc(OCC(N)=O)c(C)cc2Cl)CC1	-0.9%	-1.1%	-4.8	0.6
O=C(Nc1nc2c(s1)CCCC2)c1ccc(Br)s1	5.5%	-3.8%	110.8*	42.3*
CCOC(=O)C(NC(C)=O)(NC(C)C)C(F)(F)F (stereo not given)	0.3%	1.3%	13.8	-2.9
O=C(NCc1ccc2c(c1)OCO2)c1cc(COc2c(F)cccc2F)on1	0.8%	15.4%	41.9	36.9*
O=C(NCc1ccccc1)c1cccc(COc2ccccc2Cl)c1	-11.2%	-8.6%	120.4*	61.1*
COc1ccc(S(=O)(=O)N(n2c(C)nnc2-n2nc(C)cc2C)S(=O)(=O)c2ccc(OC)cc2)cc1	18.7%	1.4%	20.3	21.2*
COc1ccc(-c2csc(=Nc3c(C)n(C)n(-c4ccccc4)c3=O)n2C(C)(C)C)cc1	4.0%	1.2%	4.4	-0.4
C=CCN1CCN(C(=O)c2cc3c(s2)CCC(CC)C3)CC1 (stereo not given)	2.6%	-0.8%	50.3*	36.5*
Cc1c(NC(=O)COc2c(F)c(F)c(F)c(F)c2F)c(=O)n(-c2ccccc2)n1C	2.3%	17.8%	-5.6	5.6
COC(=O)C1(O)CC(C(C)C)=NN1C(=O)c1ccccc1 (stereo not given)	-12.4%	-4.6%	1.7	-2.2
O=C(CNC(=S)NC(=O)c1ccco1)c1ccccc1	3.5%	-59.5%	74.9*	37.5*
CCS(=O)(=O)N1Cc2ccccc2CC1C(=O)Nc1ccccc1OC (stereo not given)	-0.2%	-2.4%	11.8	9.0
O=C(Nc1ccccc1NC(=O)c1ccccc1F)c1ccccc1F	-0.2%	-11.8%	-5.7	1.1
SMILES	SARS PLpro yeast	NS1 function inh	Shiga toxin inh	CHX counter
CCCC(O)(CCC)C(=O)NNc1ccccc1	-5.8%	-6.5%	5.5	-3.1
Cn1c(=O)c2c(nc3n2CC(CO)O3)n(C)c1=O (stereo not given)	2.9%	?	-13.8	0.5
COC(=O)/C(C#N)=C1/C=Cc2ccccc2N1	-0.9%	nt	68.0*	34.3*
CCOC(=O)N/N=C/c1cn(CCCOc2ccc(C)cc2)c2ccccc12	0.0%	12.2%	42.4*	63.6*
COc1cc(/C=N/NC(=O)c2ccoc2C)ccc1O	?	-6.2%	59.1	37.3*
CN1CCN(C(=O)/C=C/c2cccc(Cl)c2)CC1	6.0%	9.7%	20.4	16.7*
COc1ccc(CNCc2ccc3ccccc3c2)c(OC)c1	?	-15.0%	-11.5	-1.1
CSc1ncc(CN2CCN(C3CCCC3)C(CCO)C2)cn1 (stereo not given)	1.0%	2.6%	-3.6	-1.0
Fc1ccc(-c2csc(N3CCOCC3)n2)cc1	-1.1%	2.5%	51.4*	39.2*
CCCCN(C)C(=O)c1cc2cc([N+](=O)[O-])cc(OC)c2oc1=O	-3.2%	nt	-10.7	11.9
CCOC(=O)C1(Cc2cccc(Cl)c2)CCCN(C(=O)c2cc(CC)on2)C1 (stereo not given)	5.7%	-42.2%	62.4*	42.5*
O=C(Nc1cc(-c2nc3ccccc3s2)ccc1Cl)c1ccc2c(c1)OCO2	2.3%	7.4%	51.6*	27.3*
O=C(c1ccc(-n2cccc2)cc1)N1CCN(Cc2ccccc2)CC1	0.7%	0.9%	1.7	16.2
CCC(=O)Nc1ccc(Br)c(Cl)c1	-31.4%	9.0%	13.0	1.0
COCCn1c(N)c(N(Cc2ccccc2)C(=O)CSCC(=O)Nc2ccc(OC)cc2)c(=O)[nH]c1=O	3.4%	nt	nt	nt
O=C1C(Cl)=C(N2CCCCC2)C(=O)N1Cc1ccccc1	-51.6%	-21.1%	12.7	3.5
